The text below walks through data of the supplement of paper PMC11172423.

The first assay deals with Madurella mycetomatis MM55. As to the kind of experiment: growth relative to untreated control; higher = less inhibition, active = 20 or less. The conditions noted are these: 25 µM. The method, then: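 Hyphal fragments of M. mycetomatis MM55 or F. senegalensis CBS197.79 in RPMI 1640/MOPS were exposed to each MMV COVID Box or Global Health Priority Box compound at 100 or 25 µM for 7 days at 37 °C. Viability was read with MTS (490 nm, M. mycetomatis) or resazurin (600 nm, F. senegalensis), background-corrected with a medium-only control and expressed as % growth relative to the untreated growth control. Inhibition of more than 80% was taken as growth inhibition.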
For `Cc1c(COC(=O)[C@@H]2[C@H](C=C(Cl)C(F)(F)F)C2(C)C)cccc1-c1ccccc1`, the growth was 123% (inactive).

As to `COc1ccc(Cc2nccc3cc(OC)c(OC)cc23)cc1OC`, the growth was 78% (inactive).

On to `CNC(=O)Oc1cccc2ccccc12`, for which the growth is 95.8% (inactive).

On to `COC(=O)N(C(=O)N1CO[C@@]2(C(=O)OC)Cc3cc(Cl)ccc3C2=N1)c1ccc(OC(F)(F)F)cc1`, for which the growth is 46.3% (inactive).

As for `CN(c1cc(NC(=O)c2ccc(F)cc2)ccn1)C1CCN(Cc2cccc(F)c2)CC1`, the growth is 5.69% (active).

For `COC(C)(C)CCCC(C)C/C=C/C(C)=C/C(=O)OC(C)C` (stereo not given), the growth is 47.7% (inactive).

Regarding `CNCCn1c(Nc2cc(Cl)cc(C(F)(F)F)c2)nc2cnc(NC3CC(F)(F)C3)cc21`, the growth was 22.2% (inactive).

`CC(C)=CC1C(C(=O)OC(C#N)c2cccc(Oc3ccccc3)c2)C1(C)C` (stereo not given): the growth was 83.3% (inactive).

Consider `ClC1=C(Cl)[C@@]2(Cl)[C@H]3C[C@@H](Cl)[C@H](Cl)[C@H]3[C@@]1(Cl)C2(Cl)Cl`, for which the growth was 104% (inactive).

As for `COc1ccc(C[C@H]2NC[C@H](O)[C@H]2OC(C)=O)cc1`, the growth was 111% (inactive).

Take `CN(C)CCn1c(Nc2cc(Cl)cc(C(F)(F)F)c2)nc2cnc(NC3CCCC3)cc21`: the growth is 39.6% (inactive).

With `CN/C(=N\[N+](=O)[O-])NCc1cnc(Cl)s1`, the growth is 112% (inactive).

For the compound `COP(=S)(OC)Oc1ccc(Sc2ccc(OP(=S)(OC)OC)cc2)cc1`, the growth is 118% (inactive).

Turning to `CN(C)CCn1c(Nc2cc(Cl)cc(C(F)(F)F)c2)nc2cnc(NC3CCC3)cc21`, the growth is 80.9% (inactive).

Consider `CNC(=O)c1cc(C#N)cc(C)c1NC(=O)c1cc(Br)nn1-c1ncccc1Cl`, for which the growth is 69.7% (inactive).

Turning to `CCN(CC)c1nc(C)cc(OP(=S)(OC)OC)n1`, the growth was 110% (inactive).

Take `Cc1cc(C2=NOC(c3cc(Cl)cc(Cl)c3)(C(F)(F)F)C2)ccc1C(=O)NCC(=O)NCC(F)(F)F` (stereo not given): the growth is 43.8% (inactive).

On to `CCS(=O)c1c(C#N)nn(-c2c(Cl)cc(C(F)(F)F)cc2Cl)c1N` (stereo not given), for which the growth is 91.7% (inactive).

In the case of `C/C=C(\C)C(=O)O[C@H]1C[C@@H](OC(C)=O)[C@@]2(C(=O)OC)CO[C@H]3[C@@H](O)[C@@](C)([C@]45O[C@@]4(C)[C@H]4C[C@@H]5O[C@@H]5OC=C[C@@]54O)[C@H]4[C@]1(CO[C@]4(O)C(=O)OC)[C@@H]32`, the growth was 130% (inactive).

`CC(C)=CC1C(C(=O)OCN2C(=O)C3=C(CCCC3)C2=O)C1(C)C` (stereo not given): the growth was 85.9% (inactive).

Still in this assay, the particulars now being: 100 µM.
On to `Cc1c(COC(=O)[C@@H]2[C@H](C=C(Cl)C(F)(F)F)C2(C)C)cccc1-c1ccccc1`, for which the growth was 156% (inactive).

For `COc1ccc(Cc2nccc3cc(OC)c(OC)cc23)cc1OC`, the growth was 83.4% (inactive).

For `CNC(=O)Oc1cccc2ccccc12`, the growth is 85.3% (inactive).

As for `COC(=O)N(C(=O)N1CO[C@@]2(C(=O)OC)Cc3cc(Cl)ccc3C2=N1)c1ccc(OC(F)(F)F)cc1`, the growth was 115% (inactive).

Turning to `CN(c1cc(NC(=O)c2ccc(F)cc2)ccn1)C1CCN(Cc2cccc(F)c2)CC1`, the growth is 9.07% (active).

Consider `COC(C)(C)CCCC(C)C/C=C/C(C)=C/C(=O)OC(C)C` (stereo not given), for which the growth was 105% (inactive).

As to `CNCCn1c(Nc2cc(Cl)cc(C(F)(F)F)c2)nc2cnc(NC3CC(F)(F)C3)cc21`, the growth is 6.62% (active).

For the compound `CC(C)=CC1C(C(=O)OC(C#N)c2cccc(Oc3ccccc3)c2)C1(C)C` (stereo not given), the growth was 145% (inactive).

For `ClC1=C(Cl)[C@@]2(Cl)[C@H]3C[C@@H](Cl)[C@H](Cl)[C@H]3[C@@]1(Cl)C2(Cl)Cl`, the growth was 130% (inactive).

On to `COc1ccc(C[C@H]2NC[C@H](O)[C@H]2OC(C)=O)cc1`, for which the growth was 3.35% (active).

As for `CN(C)CCn1c(Nc2cc(Cl)cc(C(F)(F)F)c2)nc2cnc(NC3CCCC3)cc21`, the growth was 124% (inactive).

Take `CN/C(=N\[N+](=O)[O-])NCc1cnc(Cl)s1`: the growth was 127% (inactive).

Consider `COP(=S)(OC)Oc1ccc(Sc2ccc(OP(=S)(OC)OC)cc2)cc1`, for which the growth was 118% (inactive).

Regarding `CN(C)CCn1c(Nc2cc(Cl)cc(C(F)(F)F)c2)nc2cnc(NC3CCC3)cc21`, the growth was 104% (inactive).

As to `CNC(=O)c1cc(C#N)cc(C)c1NC(=O)c1cc(Br)nn1-c1ncccc1Cl`, the growth is 55.9% (inactive).

In the case of `CCN(CC)c1nc(C)cc(OP(=S)(OC)OC)n1`, the growth was 99.4% (inactive).

Take `Cc1cc(C2=NOC(c3cc(Cl)cc(Cl)c3)(C(F)(F)F)C2)ccc1C(=O)NCC(=O)NCC(F)(F)F` (stereo not given): the growth was 9.07% (active).

With `CCS(=O)c1c(C#N)nn(-c2c(Cl)cc(C(F)(F)F)cc2Cl)c1N` (stereo not given), the growth was 92.4% (inactive).

`C/C=C(\C)C(=O)O[C@H]1C[C@@H](OC(C)=O)[C@@]2(C(=O)OC)CO[C@H]3[C@@H](O)[C@@](C)([C@]45O[C@@]4(C)[C@H]4C[C@@H]5O[C@@H]5OC=C[C@@]54O)[C@H]4[C@]1(CO[C@]4(O)C(=O)OC)[C@@H]32`: the growth is 106% (inactive).

Turning to `CC(C)=CC1C(C(=O)OCN2C(=O)C3=C(CCCC3)C2=O)C1(C)C` (stereo not given), the growth is 127% (inactive).
